Reference: PubChem BioAssay (EPA / NIEHS)
Results filed as inconclusive are left out. Activity calls are given as the source filed them. Rule for the calls, unless noted: active = hit-call score of the fitted dose curve at least 0.9, where 1 is the maximum; inconclusive = response in the unintended direction; inactive = score below 0.9.

How the values were obtained:
[1] = read-out: alkyl and aryl transferase (GSTA2), GSTA2 (gene 2939); test: CLD_GSTA2_24hr: CellzDirect (CLD) Gene Expression Assay for alkyl and aryl transferase (GSTA2) at 24 hours (AID 2283693)
Procedure, shortened: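 Primary human hepatocytes (two donor preparations) dosed daily for two days with chemicals at multiple concentrations (vehicle 0.2% DMSO); GSTA2 mRNA at 24 h measured by qNPA chemiluminescence, gain-of-signal versus DMSO.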

[2] = read-out: glucuronosyltransferase (UGT1A1), UGT1A1 (gene 54658); test: CLD_UGT1A1_24hr: CellzDirect (CLD) Gene Expression Assay for glucuronosyltransferase (UGT1A1) at 24 hours (AID 2283696)
Procedure, shortened: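 Primary human hepatocytes from two donor preparations were dosed (0.2% DMSO vehicle) and harvested at 24 h; UGT1A1 mRNA induction was quantified by chemiluminescent qNPA, fitted as gain relative to DMSO.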

[3] = read-out: ABC Transporter (ABCB11), ABCB11 (gene 8647); test: CLD_ABCB11_48hr: CellzDirect (CLD) Gene Expression Assay for ABC Transporter (ABCB11) at 48 hours (AID 2283697)
Procedure, shortened: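 Primary human hepatocytes from two donor preparations dosed daily for two days at multiple concentrations; 0.2% DMSO vehicle. ABCB11 mRNA at 48 h by quantitative nuclease protection assay, chemiluminescence; fitted for induction versus DMSO.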

[4] = read-out: Cytochrome P450 3A4 (Homo sapiens) (UniProt P08684); test: CLD_CYP3A4_48hr: CellzDirect (CLD) Gene Expression Assay for xenobiotic metabolism (CYP3A4) at 48 hours (AID 2283698)
Procedure, shortened: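 Primary human hepatocytes from two donor preparations dosed daily for two days with multiple chemical concentrations, 0.2% DMSO vehicle. CYP3A4 mRNA at 48 h by quantitative nuclease protection assay, chemiluminescence, positive fit versus DMSO; cytotoxicity flagged morphologically.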

[5] = read-out: Cytochrome P450 2B6 (Homo sapiens) (UniProt P20813); test: CLD_CYP2B6_48hr: CellzDirect (CLD) Gene Expression Assay for xenobiotic metabolism (CYP2B6) at 48 hours (AID 2283699);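 note: actives raise transcript level above DMSO so potency reflects induction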
Procedure, shortened: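 Primary human hepatocytes dosed daily for two days over multiple concentrations, 0.2% DMSO vehicle; CYP2B6 mRNA quantified at 48 h by qNPA chemiluminescence. Induction fitted as gain of signal versus DMSO; cytotoxicity annotated by morphology.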

[6] = read-out: xenobiotic metabolism (CYP1A2), CYP1A2 (gene 1544); test: CLD_CYP1A2_48hr: CellzDirect (CLD) Gene Expression Assay for xenobiotic metabolism (CYP1A2) at 48 hours (AID 2283703)
Procedure, shortened: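 Primary human hepatocytes from two donor preparations were dosed daily for two days at multiple concentrations in 0.2% DMSO vehicle. CYP1A2 mRNA was measured at 48 hours by chemiluminescent quantitative nuclease protection assay, with gain of signal fitted versus DMSO and cytotoxicity annotated from morphology.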

[7] = read-out: xenobiotic metabolism (CYP1A1), CYP1A1 (gene 1543); test: CLD_CYP1A1_48hr: CellzDirect (CLD) Gene Expression Assay for xenobiotic metabolism (CYP1A1) at 48 hours (AID 2283705)
Procedure, shortened: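 Primary human hepatocytes from two donors dosed daily for two days at multiple concentrations, 0.2% DMSO vehicle; CYP1A1 mRNA induction at 48 h by qNPA chemiluminescence. Cytotoxicity noted by phase-contrast morphology.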

[8] = read-out: glucuronosyltransferase (UGT1A1), UGT1A1 (gene 54658); test: CLD_UGT1A1_48hr: CellzDirect (CLD) Gene Expression Assay for glucuronosyltransferase (UGT1A1) at 48 hours (AID 2283709);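 note: actives increase expression relative to DMSO so potency refers to induction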
Procedure, shortened: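 Human primary hepatocytes dosed daily for two days (0.2% DMSO vehicle), harvested at 48 h. UGT1A1 mRNA induction measured by quantitative nuclease protection assay with chemiluminescence; gain of signal versus DMSO; cytotoxicity flagged from morphology.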

[9] = read-out: sulfotransferase (SULT2A), SULT2A1 (gene 6822); test: CLD_SULT2A_48hr: CellzDirect (CLD) Gene Expression Assay for sulfotransferase (SULT2A) at 48 hours (AID 2283710);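 note: hits raise SULT2A1 transcript above the 0.2% DMSO vehicle baseline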
Procedure, shortened: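 Primary human hepatocytes (two donor preparations) dosed daily for two days with chemicals at multiple concentrations, vehicle 0.2% DMSO; SULT2A1 mRNA induction at 48 h by quantitative nuclease protection assay, chemiluminescent read-out, fitted for gain of signal versus DMSO.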

[10] = read-out: xenobiotic metabolism (CYP2C9), CYP2C9 (gene 1559); test: CLD_CYP2C9_48hr: CellzDirect (CLD) Gene Expression Assay for xenobiotic metabolism (CYP1A2) at 48 hours (AID 2283701; active = hit-call score of the fitted dose curve at least 0.9, where 1 is the maximum; inactive = score below 0.9)
Procedure, shortened: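 Primary human hepatocytes (two donor preparations) dosed daily for two days with test chemicals, 0.2% DMSO vehicle; harvested at 48 h. mRNA induction quantified by qNPA chemiluminescence, fitted for gain of signal against DMSO baseline; cytotoxicity annotated from phase-contrast morphology.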

[11] = STM_H9_OrnithineISnorm_perc: Stemina devTOX quickPredict H9 human embryonic stem cell (hESC)-based Assay for Ornithine (ORN) Metabolite Biomarker, Normalized (AID 2283712; active = hit-call score of the fitted dose curve at least 0.9, where 1 is the maximum; inactive = score below 0.9;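 note: ornithine released into spent medium during last day measured by mass spectrometry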)
Procedure, shortened: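 Undifferentiated pluripotent H9 hESCs were exposed to compound for 72h, with media and compound replaced every 24h. Ornithine in final 24-h conditioned media was measured by UPLC-HRMS, normalized to 13C-labeled spike-in standard and to median 0.1% DMSO control.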

[12] = CLD_ACTIN_48hr: CellzDirect (CLD) Gene Expression Assay for Baseline Control (Actin) at 48 hours (AID 2283702)
Procedure, shortened: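 Primary human hepatocytes (two donor preparations) dosed daily for two days with ToxCast chemicals at multiple concentrations versus 0.2% DMSO vehicle; harvested at 48 h. Actin mRNA measured as a background control by quantitative nuclease protection assay with chemiluminescence.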

[13] = read-out: ABC Transporter (ABCB1), ABCB1 (gene 5243); test: CLD_ABCB1_48hr: CellzDirect (CLD) Gene Expression Assay for ABC Transporter (ABCB1) at 48 hours (AID 2283695)
Procedure, shortened: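 Primary human hepatocytes from two donor preparations dosed daily on two consecutive days with 0.2% DMSO vehicle. Harvest at 48 h. ABCB1 mRNA quantified by qNPA with chemiluminescence and fitted for gain of signal versus DMSO.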

[14] = read-out: Glyceraldehyde-3-phosphate dehydrogenase (Homo sapiens) (UniProt P04406); test: CLD_GAPDH_48hr: CellzDirect (CLD) Gene Expression Assay for Baseline Control (Glyceraldehyde 3-phosphate dehydrogenase) at 48 hours (AID 2283706);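 note: active means higher GAPDH mRNA than DMSO vehicle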
Procedure, shortened: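 Primary human hepatocytes dosed daily for two days with fresh chemical at multiple concentrations, 0.2% DMSO vehicle; GAPDH mRNA measured at 48 h by quantitative nuclease protection assay with chemiluminescence, fitted upward relative to DMSO as background control.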

[15] = read-out: organic anion transporter (SLCO1B1), SLCO1B1 (gene 10599); test: CLD_SLCO1B1_48hr: CellzDirect (CLD) Gene Expression Assay for organic anion transporter (SLCO1B1) at 48 hours (AID 2283707)
Procedure, shortened: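 Primary human hepatocytes from two donor preparations dosed daily for two days with multiple concentrations, 0.2% DMSO vehicle. SLCO1B1 mRNA at 48 h by quantitative nuclease protection assay, chemiluminescence; gain-of-signal fitted versus DMSO.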

[16] = read-out: sulfotransferase (SULT2A), SULT2A1 (gene 6822); test: CLD_SULT2A_24hr: CellzDirect (CLD) Gene Expression Assay for sulfotransferase (SULT2A) at 24 hours (AID 2283694)
Procedure, shortened: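 Primary human hepatocytes from two donor preparations were dosed daily with fresh solutions, vehicle 0.2% DMSO. At 24 h, lysates went to quantitative nuclease protection (qNPA) with S1 digestion and chemiluminescent readout. Cytotoxicity was annotated from phase-contrast morphology.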

[17] = read-out: alkyl and aryl transferase (GSTA2), GSTA2 (gene 2939); test: CLD_GSTA2_48hr: CellzDirect (CLD) Gene Expression Assay for alkyl and aryl transferase (GSTA2) at 48 hours (AID 2283708);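 note: active means mRNA induction above DMSO vehicle baseline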
Procedure, shortened: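 Primary human hepatocytes dosed daily for two days (0.2% DMSO vehicle), harvested at 48 h. GSTA2 mRNA induction measured by quantitative nuclease protection assay with chemiluminescent imaging, fitted for gain of signal relative to DMSO.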

[18] = read-out: Broad substrate specificity ATP-binding cassette transporter ABCG2 (Homo sapiens) (UniProt Q9UNQ0); test: CLD_ABCG2_48hr: CellzDirect (CLD) Gene Expression Assay for ABC Transporter (ABCG2) at 48 hours (AID 2283704)
Procedure, shortened: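 Primary human hepatocytes from two donors, dosed daily for 2 days, 0.2% DMSO vehicle, several concentrations. ABCG2 mRNA at 48 h by qNPA chemiluminescence, gain fitted versus DMSO; cytotoxicity flagged by morphology.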

Cytochrome P450 3A4 (Homo sapiens), sequence (P08684 whole entry, looked up): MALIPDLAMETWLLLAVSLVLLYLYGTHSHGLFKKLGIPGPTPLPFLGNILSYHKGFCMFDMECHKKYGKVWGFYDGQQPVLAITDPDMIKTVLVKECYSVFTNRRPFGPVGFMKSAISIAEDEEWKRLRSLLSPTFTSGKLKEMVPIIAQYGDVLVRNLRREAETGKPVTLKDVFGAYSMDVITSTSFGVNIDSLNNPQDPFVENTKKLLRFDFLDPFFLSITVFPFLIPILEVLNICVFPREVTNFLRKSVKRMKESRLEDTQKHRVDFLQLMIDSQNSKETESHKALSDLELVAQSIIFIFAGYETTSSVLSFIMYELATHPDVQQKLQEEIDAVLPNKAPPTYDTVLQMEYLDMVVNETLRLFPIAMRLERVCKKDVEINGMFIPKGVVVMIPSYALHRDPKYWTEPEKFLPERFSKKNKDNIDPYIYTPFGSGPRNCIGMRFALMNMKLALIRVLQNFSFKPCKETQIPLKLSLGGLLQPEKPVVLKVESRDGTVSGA
Glyceraldehyde-3-phosphate dehydrogenase (Homo sapiens), sequence (P04406 whole entry, looked up): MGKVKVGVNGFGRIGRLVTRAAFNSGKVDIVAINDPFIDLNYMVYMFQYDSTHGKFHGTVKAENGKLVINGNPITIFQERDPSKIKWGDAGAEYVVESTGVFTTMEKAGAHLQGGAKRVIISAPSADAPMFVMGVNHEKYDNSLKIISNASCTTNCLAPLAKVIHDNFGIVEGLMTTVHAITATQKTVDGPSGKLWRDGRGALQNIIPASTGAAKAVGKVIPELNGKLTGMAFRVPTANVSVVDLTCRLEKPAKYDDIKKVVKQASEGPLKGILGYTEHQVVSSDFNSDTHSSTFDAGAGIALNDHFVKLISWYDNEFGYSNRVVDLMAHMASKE
Broad substrate specificity ATP-binding cassette transporter ABCG2 (Homo sapiens), sequence (Q9UNQ0 whole entry, looked up): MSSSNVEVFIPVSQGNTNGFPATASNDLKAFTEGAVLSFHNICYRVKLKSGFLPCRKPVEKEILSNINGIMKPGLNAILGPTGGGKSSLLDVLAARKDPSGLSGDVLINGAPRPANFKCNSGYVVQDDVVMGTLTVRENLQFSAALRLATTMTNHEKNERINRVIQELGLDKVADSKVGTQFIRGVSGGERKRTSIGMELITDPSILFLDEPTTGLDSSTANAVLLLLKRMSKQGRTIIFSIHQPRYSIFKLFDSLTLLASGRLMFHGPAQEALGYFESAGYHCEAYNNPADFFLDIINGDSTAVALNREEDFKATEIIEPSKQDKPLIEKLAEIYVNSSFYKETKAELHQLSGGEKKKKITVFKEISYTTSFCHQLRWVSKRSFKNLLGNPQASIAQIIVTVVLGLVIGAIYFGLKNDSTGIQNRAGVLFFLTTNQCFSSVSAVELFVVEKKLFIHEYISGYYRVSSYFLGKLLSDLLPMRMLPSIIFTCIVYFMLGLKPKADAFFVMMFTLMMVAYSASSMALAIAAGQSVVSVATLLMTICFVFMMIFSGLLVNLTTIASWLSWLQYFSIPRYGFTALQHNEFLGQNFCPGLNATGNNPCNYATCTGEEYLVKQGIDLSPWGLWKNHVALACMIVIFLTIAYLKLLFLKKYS

CCOP(=S)(Oc1cnc(C(C)(C)C)nc1)OC(C)C (stereo unspecified)
outcome [1]: inactive
AC50 [2]: 3.14 µM (active)
outcome [3]: inactive
AC50 [4]: 0.383 µM (active)
AC50 [5]: 0.427 µM (active)
AC50 [6]: 2.68 µM (active)
AC50 [7]: 3.91 µM (active)
AC50 [8]: 0.439 µM (active)

Cc1cc(C2CC2)nc(Nc2ccccc2)n1
outcome [2]: inactive
outcome [4]: inactive
AC50 [5]: 1.09 µM (active)
AC50 [6]: 3.97 µM (active)
outcome [7]: inactive
outcome [8]: inactive
outcome [9]: inactive

CCNc1nc(Cl)nc(NC(C)(C)C#N)n1
outcome [1]: inactive
outcome [2]: inactive
AC50 [4]: 20 µM (active)
AC50 [5]: 3.45 µM (active)
AC50 [10]: 0.0364 µM (active)
outcome [6]: inactive
outcome [7]: inactive
outcome [8]: inactive
outcome [11]: inactive

CON=C(C(=O)OC)c1ccccc1CON=C(C)c1cccc(C(F)(F)F)c1
outcome [1]: inactive
outcome [2]: inactive
AC50 [4]: 13.1 µM (active)
outcome [5]: inactive
outcome [12]: inactive
outcome [6]: inactive
AC50 [7]: 20 µM (active)
outcome [8]: inactive
outcome [11]: inactive

Cc1nn(-c2cc(NS(C)(=O)=O)c(Cl)cc2Cl)c(=O)n1C(F)F
outcome [13]: inactive
outcome [2]: inactive
AC50 [4]: 2.46 µM (active)
AC50 [5]: 6.7 µM (active)
outcome [12]: inactive
outcome [6]: inactive
outcome [7]: inactive
outcome [14]: inactive
outcome [15]: inactive
outcome [8]: inactive
AC50 [11]: 0.114 µM (active)

CC(C1CC1)C(O)(Cn1cncn1)c1ccc(Cl)cc1 (stereo unspecified)
outcome [1]: inactive
outcome [16]: inactive
outcome [2]: inactive
AC50 [4]: 20 µM (active)
AC50 [5]: 2.42 µM (active)
AC50 [10]: 0.0911 µM (active)
AC50 [6]: 5.01 µM (active)
outcome [7]: inactive
outcome [8]: inactive
AC50 [11]: 50 µM (active)

CCOP(=S)(OCC)Oc1cc(C)nc(C(C)C)n1
outcome [1]: inactive
outcome [16]: inactive
AC50 [2]: 1.92 µM (active)
AC50 [5]: 1.89 µM (active)
AC50 [6]: 2.77 µM (active)
AC50 [7]: 4.2 µM (active)
outcome [17]: inactive
outcome [8]: inactive
AC50 [11]: 79.1 µM (active)

C#CC(C)(C)NC(=O)c1cc(Cl)cc(Cl)c1
outcome [13]: inactive
AC50 [2]: 1.69 µM (active)
outcome [4]: inactive
AC50 [5]: 3.69 µM (active)
AC50 [6]: 0.348 µM (active)
outcome [7]: inactive
AC50 [8]: 6.38 µM (active)
AC50 [9]: 5.38 µM (active)

CC1(C(=O)Nc2ccc(O)c(Cl)c2Cl)CCCCC1
outcome [2]: inactive
outcome [12]: inactive
outcome [18]: inactive
outcome [14]: inactive
outcome [8]: inactive
